Assay outcomes: PubChem BioAssay, The Scripps Research Institute Molecular Screening Center
hcDAF-12 act: activates DAF-12 receptor from parasite H. contortus. HEK293 hcDAF-12 lit1-tk-luc reporter, luminescence; 0% DMSO, 100% Δ7-dafachronic acid. activation, % at 6.8 µM. actives 1.4% (n = 370,000). AID 652067;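 active means activation above the mean of all tested compounds plus 3 SD, cut at about 5.5% in these data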;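 further: 100% = response to 3 µM Δ7-dafachronic acid high control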
hgDAF12 agonist: hgDAF-12 agonism, primary luciferase screen; HEK293 GAL4-hgDAF12 UAS-luciferase reporter, agonist luminescence; normalized to butyrate control; actives 1.8% (n = 370,000); AID 687014; activation, % at 6.8 µM;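 active means activation above a cutoff set at the mean of all screened compounds plus 3 SD, cut at about 10% in these data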;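 further: 0% = DMSO wells and 100% = sodium butyrate wells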
DAX1 inh-1: inhibitors of DAX1 repression of SF-1 activated StAR promoter. HEK293T StAR-luciferase reporter, SF-1/DAX-1 repression relief. inhibition, % at 6.8 µM. actives 1.1% (n = 370,000). AID 652010;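 active means inhibition above the mean over all tested compounds plus 3 SD, cut at about 3.6% in these data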;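 further: 0% = DAX-1 cells with DMSO and 100% = cells lacking DAX-1 with DMSO; higher inhibition means more luminescence from relief of DAX-1 repression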
DAX1 inh-2: inhibitors of human orphan nuclear receptor DAX1 (NR0B1). inhibition, % at 6.75 µM. HEK293 Gal4-DAX1 luciferase reporter, luminescence. P51843. actives 0.99% (n = 340,000);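 active means inhibition above the mean over all tested compounds plus 3 SD, cut at about 4.2% in these data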;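 further: 0% = DAX1-transfected cells with DMSO and 100% = empty-vector control cells with DMSO; inhibition shows as a rise in luminescence from relieved DAX1 repression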
Target sequence (P51843 207-470 limits assumed): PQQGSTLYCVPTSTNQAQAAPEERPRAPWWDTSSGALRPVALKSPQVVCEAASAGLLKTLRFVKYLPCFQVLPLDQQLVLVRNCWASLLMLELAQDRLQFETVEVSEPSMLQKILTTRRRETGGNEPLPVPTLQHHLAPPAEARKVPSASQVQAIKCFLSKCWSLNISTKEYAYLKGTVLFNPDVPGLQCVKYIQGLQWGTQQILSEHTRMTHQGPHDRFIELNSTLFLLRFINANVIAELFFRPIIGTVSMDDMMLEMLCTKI
ssDAF-12 act: activators of S. stercoralis DAF-12 nuclear receptor. activation, % at 6.8 µM. AID 652126. HEK293 ssDAF-12/GRIP1 lit1-tk-luc reporter, luminescence; % of 3 µM dafachronic acid response. actives 1% (n = 370,000);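 active means activation above the mean over all tested compounds plus 3 SD, cut at about 0.9% in these data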;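 further: 0% = DMSO-only wells and 100% = 3 µM delta7-dafachronic acid wells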
Numbers without * were called inactive; nt = not tested or not shown. An excerpt weighted towards active compounds, which were near 4.1% of everything screened.

SMILES	hcDAF-12 act	hgDAF12 agonist	DAX1 inh-1	DAX1 inh-2	ssDAF-12 act
COc1ccccc1C(=O)Nc1nc2cc3c(cc2s1)OCO3	4.2	12.3*	1.5	4.2	0.1
Cn1c2ccccc2c2nnc(SCC(N)=O)nc21	1.2	1.3	0.1	-1.5	0.9*
Cc1cc(NC(=O)c2cccs2)no1	-2.0	4.2	0.7	-0.1	-1.5
FC(F)(F)Oc1ccc(Cn2ccc3ccc(-c4ccc5ccn(Cc6ccccc6)c5c4)cc32)cc1	0.0	0.7	-1.4	nt	-0.6
Cc1ccc(Cl)cc1NC1=C/C(=N\S(=O)(=O)c2cccs2)c2ccccc2C1=O	2.3	-2.6	-0.4	0.2	1.0*
Cc1cccc(C)c1NC(=O)CNC(=O)CCC(=O)N1CCOCC1	0.7	1.5	3.7*	-0.7	-1.3
CN(C)CC(O)COC(c1ccc(Cl)cc1)c1ccc(Cl)cc1 (centres undefined)	0.6	1.1	-0.3	4.3*	-1.0
CCc1c(C)nc(SCC(=O)NNC(=O)c2ccco2)[nH]c1=O	6.0*	2.1	1.3	1.1	-0.2
O=C(CCNC(=O)c1ccco1)Nc1nc(-c2ccccc2)cs1	6.4*	8.7	-0.2	nt	1.0*
CN(C)C(=O)C[C@H]1CC[C@H]2[C@H](COc3ccc(NC(=O)C4CC4)cc3C(=O)N2C)O1	-2.6	0.5	-0.6	nt	-1.2
O=C(O)Cc1sc(Nc2ccccc2)nc1-c1ccc(Cl)cc1	2.4	11.0*	0.9	1.5	0.7
CCn1c(COc2cccc3cccnc23)nnc1SCC(=O)O	-0.7	-1.0	0.5	5.4*	-1.6
CCc1ccc(S(=O)(=O)c2ccc(-n3nc(C)cc3N)cc2)cc1	-1.4	-2.6	0.1	-1.3	-1.4
CCN(C(=O)C1CCCN1S(=O)(=O)c1cccnc1)c1ccccc1 (centres undefined)	1.3	-1.7	1.2	nt	-1.1
CN(C)c1cccc2c1c(NC(=O)Nc1ccccc1)nn2C	-0.7	-1.2	-0.9	4.3*	-1.0
FC(F)(F)c1cccc(-c2nc(-c3ccncc3)no2)c1	0.0	6.1	0.7	3.3	-0.8
Cc1ccsc1C1Nc2ccccc2-c2nc3ccccc3n21 (centres undefined)	2.0	10.8*	1.9	0.8	-0.2
CCCCOCCCNC(=O)C[C@H]1C[C@@]2(C(=O)OC)C(=C[C@H](C(C)C)O[C@@H]2C2CC2)N(Cc2ccccc2)C1=O	-1.9	0.9	0.1	nt	-1.3
COc1ccc(C)cc1N(C(=O)c1cccc(F)c1)c1nc2ccccc2s1	6.5*	1.4	0.2	0.2	0.0
CCOC(=O)CNc1c(-c2ccccc2)nc2ccc(Cl)cn12	-1.0	5.6	1.9	2.7	-0.7
O=C(Nc1ccc(CN2CCCCC2)cc1)Nc1ccccc1Cl	1.0	7.2	0.6	3.0	-0.8
C/C(=N/NC(=O)c1ccc(-c2ccccc2)cc1)c1cccc(O)c1	1.0	1.4	1.6	-0.5	-0.7
Cc1c(C(=O)N2CCC[C@H]2C(N)=O)oc2c(F)cccc12	-0.2	0.7	0.2	6.0*	-0.7
COc1ccc(OC)c(S(=O)(=O)N2CCCC(C(=O)N3CCN(Cc4ccccc4)CC3)C2)c1 (centres undefined)	-0.8	-2.6	-1.9	nt	-0.8
O=C(Nc1ccc(N2C(=O)CC3(CCCCC3)C2=O)c(Cl)c1)c1ccccn1	-0.6	5.0	nt	nt	-1.7
SMILES	hcDAF-12 act	hgDAF12 agonist	DAX1 inh-1	DAX1 inh-2	ssDAF-12 act
CC(NC(=O)Cc1ccccc1F)c1ccc(F)cc1 (centres undefined)	-2.2	-1.2	0.6	4.8*	0.1
COC(=O)c1ccccc1S(=O)(=O)N1CCC(C(=O)NCC2CCCO2)CC1 (centres undefined)	-0.8	0.4	1.2	4.3*	0.5
COC(=O)CCCCCCCC(=O)Nc1nnc(C(F)(F)F)s1	-1.0	-1.9	0.0	6.1*	-1.1
O=C1CC(O)C(Cc2ccccc2)N1 (centres undefined)	-1.1	3.0	-0.4	nt	0.3
COc1cccc(C(=O)NCCN2C(=O)C3C4C=CC(C4)C3C2=O)c1 (centres undefined)	-0.4	3.2	1.1	nt	-1.0
O=[N+]([O-])c1cnn(-c2nc(-c3cccs3)cc(C(F)(F)F)n2)c1	-1.2	0.5	-0.3	4.7*	-0.6
COc1ccc(NC(=O)c2cc(OC)c(OC)c(OC)c2)cn1	-1.5	1.2	1.2	-0.1	-1.7
NC(=O)CCn1cnc2ccccc21	-1.1	1.3	0.1	4.3*	-1.6
COc1cccc2c1OC1(CCN(C(C)C)CC1)N1N=C(c3cccnc3)CC21 (centres undefined)	0.5	8.1	0.1	6.8*	-0.6
C[C@H]1CCC[C@@H](O)CC(=O)c2c(O)cc(O)cc2CC(=O)O1	-1.3	-9.2	-4.2	nt	-1.3
OCCCc1cn(Cc2ccccc2)c2ccccc12	0.2	-0.3	0.2	0.2	-0.9
COc1cccc(CSc2nc3ccccc3[nH]2)c1	0.8	12.8*	2.1	1.0	-0.6
COCC#Cc1ccc(CC[C@H]2O[C@H]3CC[C@@H](CO)O[C@H]3C[C@H]2n2cc(C(C)(C)O)nn2)cc1	-0.5	-1.5	0.3	nt	-0.8
CCSc1nsc(NC(=O)Nc2ccccc2F)n1	2.4	11.3*	0.2	1.4	-0.5
Cc1ccc(OCc2nnc(N)s2)cc1	1.8	10.6*	1.1	-0.6	-1.0
CCN(CC)CCCNC(=O)C1(N[C@@H](Cc2c[nH]c3ccccc23)C(=O)NCC(OC)OC)CCCCC1	2.9	3.1	nt	nt	-1.1
C=CCN1C(=O)[C@H](CC(=O)N2CCC(c3ccccc3)CC2)[C@@]2(C(=O)OCC)CCCC=C12	-2.7	0.8	-1.5	nt	-1.3
O=C(c1cccs1)N1CCCc2ccccc21	0.1	-0.3	0.5	-0.7	-1.6
Cc1cc(C)c(S(=O)(=O)Nc2ccccn2)c(C)c1	-1.7	-0.8	0.4	4.3*	-1.7
COc1ccc(C(=O)Nc2cccc(C)c2)cc1	2.8	11.5*	4.0*	-0.4	0.0
Cc1ccc(NC(=O)c2cc(=O)[nH]c3ccccc23)cc1	1.4	0.5	0.2	-0.3	-0.6
Cn1c2ccc(Br)cc2c2nnc(SCC(=O)O)nc21	5.7*	3.4	-0.2	0.9	0.6
O=P(c1ccccc1)(c1ccccc1)C(c1ccccn1)P(=O)(c1ccccc1)c1ccccc1	-1.4	-1.7	0.5	nt	-0.9
COc1ccc2c(c1)CCCN2C(=O)C1CCCN(S(=O)(=O)c2cccc3ccccc23)C1 (centres undefined)	-4.8	-5.1	0.6	nt	-2.0
COc1ccc(S(=O)(=O)Nc2ccc(C)cn2)cc1	-1.1	0.2	0.2	4.6*	-1.0
COc1cccc(-c2cc(CNC(=O)[C@H]3O[C@@H](n4cnc(C(N)=O)n4)[C@H](O)[C@@H]3O)no2)c1	-1.0	0.3	2.2	nt	-0.5
Cc1ccccc1N(C)C(=O)CN1CCN(c2nc(-c3ccccc3)cs2)CC1	-0.9	-3.0	-1.1	nt	-1.9
